The text below walks through data of ChEMBL document CHEMBL3433997, “St. Jude Leishmania screening dataset” (2016).

SMILES strings stand for the structures. Values joined by “and” are separate entries in the source; they are usually repeats but may differ in a detail not shown here. Identical values can stand only once.

Format in all cases: functional
Assay [1] has as its target Solute carrier family 2, facilitated glucose transporter member 1 (Homo sapiens) (UniProt P11166). The assay can be described thus: ST_JUDE_LEISH: Cytotoxicity at 2uM final concentration against transgenic Leishmania Mexicana promastigotes LmGLUT1 that are glucose transport deficient and complemented with the human glucose transporter GLUT1. Activity is measured by DNA content using SYBR green in vitro.

Assay [2] deals with Hexose transporter 1 (Plasmodium falciparum) (UniProt O97467). The assay can be described thus: ST_JUDE_LEISH: Cytotoxicity at 2uM final concentration against transgenic Leishmania Mexicana promastigotes LmPfHT that are glucose transport deficient and complemented with the Plasmodium falciparum hexose transporter. Activity is measured by DNA content using SYBR green in vitro.

In assay [3] the target is Glucose transporter (Leishmania mexicana) (UniProt O61059). The assay can be described thus: ST_JUDE_LEISH: Cytotoxicity at 2uM final concentration against transgenic Leishmania Mexicana promastigotes LmGT2 that are glucose transport deficient and complemented with the L. Mexicana glucose transporter 2. Activity is measured by DNA content using SYBR green in vitro.

Solute carrier family 2, facilitated glucose transporter member 1 (Homo sapiens), sequence (P11166 whole entry): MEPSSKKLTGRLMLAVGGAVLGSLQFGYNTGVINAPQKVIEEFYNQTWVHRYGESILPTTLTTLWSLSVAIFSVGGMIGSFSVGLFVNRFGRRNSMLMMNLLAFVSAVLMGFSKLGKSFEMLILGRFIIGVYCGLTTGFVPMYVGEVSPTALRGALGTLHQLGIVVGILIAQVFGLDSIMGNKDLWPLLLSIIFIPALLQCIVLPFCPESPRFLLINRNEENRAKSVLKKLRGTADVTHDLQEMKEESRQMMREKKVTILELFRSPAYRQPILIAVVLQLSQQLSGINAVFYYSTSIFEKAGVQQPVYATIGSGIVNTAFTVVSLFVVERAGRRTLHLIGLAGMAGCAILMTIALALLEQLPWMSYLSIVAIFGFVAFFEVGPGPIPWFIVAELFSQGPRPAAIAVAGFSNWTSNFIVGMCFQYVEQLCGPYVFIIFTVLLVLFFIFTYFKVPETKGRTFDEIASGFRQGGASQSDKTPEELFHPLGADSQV

What is called inhibition is the drop in the measured response relative to a control, in per cent. In the case of `OCCN1CCN(Cc2ccc(-c3cccc(-c4nc5cc(F)ccc5[nH]4)c3)cc2)CC1`, the figures for the inhibition in assay [1], in assay [2] and in assay [3] were 2.82%, -0.2% and 0.18%, respectively.

Consider `COc1cc2c(cc1OC)C(C)(C)CN1Cc3c(c(CO)c(OC)c(OC)c3OC)CC21` (stereo unspecified), for which the inhibition turned out to be 4.54% in assay [1], 3.72% in assay [2] and 4.31% in assay [3].

With `CN1CCN(CCCN(Cc2cccc(-c3cccc(CNC4CCCC4)c3)c2)C(=O)/C=C/c2ccccc2)CC1`, the inhibition in assay [1] is -1.1%; in assay [2], -0.02%; in assay [3] it was -2.44%.

Turning to `COc1ccc(NS(=O)(=O)c2cccc(C(=O)Nc3ccc(C(F)(F)F)cc3)c2)cc1N1CCN(CC(C)C)CC1`, the results for the inhibition in assay [1], in assay [2] and in assay [3] were 7.82%, 4.29% and 6.21%, respectively.

With `Cc1ccc(Cl)c2sc(N3CCN(C(=O)c4ccc([N+](=O)[O-])o4)CC3)nc12`, the inhibition worked out at 62.4% in assay [1], 54.6% in assay [2] and 27.6% in assay [3].

As for `O=C(NCc1cccc(OC(F)(F)F)c1)c1cnc2c(c1)nc(-c1c[nH]c(-c3ccccc3)n1)n2CCc1c[nH]cn1`, the values for the inhibition in assay [1], in assay [2] and in assay [3] were 2.3%, 2.34% and -2.01%, respectively.

With `COCc1ccccc1C(=O)NCCOc1cc(C)cc(C)c1`, the inhibition was -0.29% in assay [1], 0.17% in assay [2] and -0.46% in assay [3].

In the case of `O=c1cc(NCCCNCc2cccc(C(F)(F)F)c2Cl)[nH]c2ccccc12`, the inhibition in assay [1] was 3.39%; in assay [2], 3.63%; in assay [3], 2.75%.

`Cc1ccccc1Cn1c(CN2CCC(C(=O)NC3CC3)CC2)cc2ccccc21`: the inhibition in assay [1] was found to be 2.57%; in assay [2] it was 1.99%; in assay [3], 5.38%.

For the compound `CC(C)(C)OC(=O)NCc1ccc(Nc2nnc(-c3cccc(C(=O)NCCC(c4ccccc4)c4ccccc4)c3)o2)cc1`, the inhibition in assay [1] worked out at 8.74%; in assay [2], 10.6%; in assay [3], 7.8%.

As to `CCCC1N=C(N)N=C(N)N1c1ccc(C)cc1` (stereo unspecified), the results for the inhibition in assay [1], in assay [2] and in assay [3] were 4.06%, 2.51% and 2.47%, respectively.

Take `O=C(NCC1CCC(C(=O)NC2CCCc3ccccc32)CC1)c1ccc(O)c(-c2cccc([N+](=O)[O-])c2)c1` (stereo unspecified): the figures for the inhibition in assay [1], in assay [2] and in assay [3] were 3.94%, 2.12% and 2.39%, respectively.

As to `O=C(NCC1CCN(Cc2cccc(C(F)(F)F)c2)C1)c1cc(-c2cccc(F)c2)cs1` (stereo unspecified), the inhibition worked out at 5.58% in assay [1], 5.35% in assay [2] and 5.45% in assay [3].

`Cc1c(C(=O)N(C)C)sc2c1c(=O)n(Cc1ccccc1)c(=O)n2CC(=O)Nc1ccccc1F`: the inhibition in assay [1] was 2.21%; in assay [2], 3.39%; in assay [3], 1.57%.

As for `COc1cccc(CN(C(=O)Nc2ccccc2F)[C@H]2C[C@H]3C(=O)Nc4cc(F)ccc4C(=O)N3C2)c1`, the values for the inhibition in assay [1], in assay [2] and in assay [3] were 4.68%, 4.97% and 5.37%, respectively.

Take `COc1ccc2nccc([C@@H](O)CN3CCC(NCc4nc5c(cc4Cl)SCC(=O)N5)C(F)C3)c2c1` (stereo partly specified): the inhibition in assay [1] was 2.28% and 11.3%; in assay [2] it was 2.07% and 9.64%; in assay [3], 1.15% and 6.72%.

As to `CN(C)S(=O)(=O)c1ccc(Nc2nc(NCCC3C=NC=N3)nc3cc[nH]c(=O)c23)cc1` (stereo unspecified), the results for the inhibition in assay [1], in assay [2] and in assay [3] were 4.88%, 5.35% and 4.93%, respectively.

`OCCc1ccc(Nc2nccc(-c3nnc4ccccn34)n2)cc1`: the results for the inhibition in assay [1], in assay [2] and in assay [3] were 6.85%, 6.22% and 6.32%, respectively.

On to `Cc1cccc(C)c1CNc1ccnc2ccccc12`, for which the inhibition turned out to be 1.11% in assay [1], 2.91% in assay [2] and 6.9% in assay [3].

Take `Cc1nc(C)c(CC(=O)Nc2cccc(-c3cccc(-c4nc5cccc(C)c5[nH]4)c3)c2)s1`: the inhibition in assay [1] is -1.73%; in assay [2], -0.36%; in assay [3] it was -0.58%.

In the case of `COc1cc2c(cc1S(=O)(=O)c1ccc(NC(=O)c3cc4ccccc4s3)cc1)CCN(C)CC2`, the inhibition was -1.48% in assay [1], 3.2% in assay [2] and 1.94% in assay [3].

Turning to `N#Cc1cccc(-c2cnc(N)c(-c3nc4cc(S(N)(=O)=O)ccc4[nH]3)c2)c1`, the inhibition turned out to be 1.03% in assay [1], 1.38% in assay [2] and 2.21% in assay [3].

With `O[C@@H](c1cc(C(F)(F)F)nc2c(C(F)(F)F)cccc12)[C@H]1CCCCN1`, the inhibition in assay [1] is 13.6% and 1.21%; in assay [2], 8.31% and 0.88%; in assay [3], 7.19% and 1.05%.

On to `Nc1c2c(nc3ccc(NC(=O)c4ccccc4)cc13)CCCC2`, for which the inhibition in assay [1] was 3.15%; in assay [2], 2.68%; in assay [3], 4.86%.

For the compound `COc1ccc(CN(C)C(=O)CCNS(=O)(=O)c2ccc3c(c2)OCCCO3)cc1F`, the inhibition amounted to 5.25% in assay [1], 6.84% in assay [2] and 7.12% in assay [3].

For `NC(=O)c1cnc2ccc(-c3cncs3)cc2c1Nc1ccc(F)c(Cl)c1`, the inhibition in assay [1] is 1.94%; in assay [2] it was 2.75%; in assay [3] it was 1.95%.

Take `O=C(COc1ccccc1Cc1ccccc1)Nc1cc(Cl)ccc1-n1cncn1`: the inhibition in assay [1] came out at 4.5%; in assay [2], 4.62%; in assay [3] it was 3.15%.

As for `COc1ccc2nccc([C@@H](O)CN3CCC(NC(=O)/C=C/c4cccc(-c5ccccc5)c4)CC3)c2c1`, the figures for the inhibition in assay [1], in assay [2] and in assay [3] were 7.76%, 6.73% and 0.36%, respectively.

Take `CC(=NNC(=N)N)c1ccc2c(ccc3ccccc32)c1`: the values for the inhibition in assay [1], in assay [2] and in assay [3] were 2.47%, 1.59% and 0.58%, respectively.

Consider `COc1ccc(-c2nc3ccc(C)nc3nc2-c2ccc(OC)cc2)cc1`, for which the inhibition was 5.17% in assay [1], 3.91% in assay [2] and 3.89% in assay [3].

`O=C(NCc1ccc(Cl)c(Cl)c1)c1cc(CNC2CCNCC2)ccc1O`: the inhibition was determined as 0.91% in assay [1], 5.71% in assay [2] and 2.11% in assay [3].

Turning to `O=C(Nc1ccc(OC2CCN(Cc3ccsc3)C2)c(Cl)c1)c1ccsc1` (stereo unspecified), the figures for the inhibition in assay [1], in assay [2] and in assay [3] were 2.57%, 2.64% and 1.08%, respectively.

With `COc1cc(O)c2c(=O)c(OC)c(-c3cccc(Cl)c3OC3O[C@H](CO)[C@@H](O)[C@H](O)[C@H]3O)oc2c1OC` (stereo partly specified), the inhibition came to 5.21% in assay [1], 4.48% in assay [2] and 4.54% in assay [3].

On to `Cc1noc(C)c1-c1cccc(CNCc2ccc(-c3cccc(-c4nc5cc(F)ccc5[nH]4)c3)cc2)c1`, for which the inhibition was 11.3% in assay [1], 10.1% in assay [2] and 10.8% in assay [3].

Turning to `Cc1nc(-c2ccncc2)sc1C(=O)Nc1ccc(Cl)cc1C(=O)Nc1ccc(Cl)cc1`, the results for the inhibition in assay [1], in assay [2] and in assay [3] were 3.13%, 3.01% and 2.19%, respectively.

In the case of `CCn1c(-c2nonc2N)nc2c(-c3cccc(NC(=O)Nc4ccc(Cl)cc4)c3)ncc(OCCCN)c21`, the inhibition in assay [1] worked out at 1.03%; in assay [2], 0.62%; in assay [3] it was 1.46%.

Take `O=C(Nc1cccc(CN2CCCN(Cc3cccc(Cl)c3)CC2)c1)c1ccc(-c2ccccc2)cc1`: the figures for the inhibition in assay [1], in assay [2] and in assay [3] were 4.82%, 4.23% and 0.66%, respectively.
